Only some compounds are listed: those with a hit (about 8.9% of all), similar ones and a draw of the others.
Htt clearance: mutant huntingtin protein clearance; HeLa Exon1htt(103Q)mCFP, aggregate imaging; zero = plate's median compound well; inhibition, % at 1.5 µM; 47,000 tested, 0.42% active;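 active = inhibition of aggregate fluorescence above about 70%, also judged a hit by eye on the cell image, limit read from the data, passing the limit was not always enough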;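 note: cells exposed to compound for three days before fixation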
D1 allo mod: allosteric modulators of human D1 dopamine receptor; P21728; HEK293 D1, CRE-luciferase, dopamine EC30 potentiation; actives deviate in either direction; B-score at 10 µM; 58,000 tested, 5.9% active; AID 641;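 active = luminescence count or its row- and column-corrected plate score outside the 99.7% band of the plate's sample wells, on either side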
WNV NS2B-NS3 inh: WNV NS2B-NS3 proteinase inhibition; P06935; WNV NS2B-NS3 protease, fluorogenic substrate Ex360/Em465; active compounds read low; z-score (concentration not given with the values); 65,000 tested, 0.18% active; AID 577; in the data active = z-score below about -3
Target sequence (P06935 1371-1501 limits assumed): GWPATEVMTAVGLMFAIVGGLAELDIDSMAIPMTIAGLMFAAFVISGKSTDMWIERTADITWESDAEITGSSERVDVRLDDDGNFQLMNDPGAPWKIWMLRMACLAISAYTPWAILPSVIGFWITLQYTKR
Target sequence (P06935 1502-1679 limits assumed): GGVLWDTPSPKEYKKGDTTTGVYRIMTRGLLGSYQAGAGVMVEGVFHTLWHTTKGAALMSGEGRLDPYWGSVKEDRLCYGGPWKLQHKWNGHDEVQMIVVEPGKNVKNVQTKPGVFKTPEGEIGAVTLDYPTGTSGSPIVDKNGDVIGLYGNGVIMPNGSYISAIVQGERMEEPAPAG
M1 antag: blocks the rat M1 muscarinic receptor response to acetylcholine. CHO-M1 cells, Fluo-4 calcium, ACh EC80 antagonist mode; active compounds read low. P08482. B-score at 10 µM. 64,000 tested, 3.4% active;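 active = calcium fluorescence response, raw or row-and-column corrected B-score, differing from the plate sample mean either way at a set confidence level, mostly lower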
M1 ag: agonists of M1 muscarinic receptor. CHO-M1 cells, Fluo-4 calcium fluorescence, agonist mode; active compounds read high. B-score at 10 µM. 64,000 tested, 3% active;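 active = fluorescence rise, raw or as B-score row- and column-corrected plate score, outside the 99.7% band of its plate's samples, either direction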
D1 mod confirm: D1 receptor (human) allosteric modulation, confirmed; shares compounds with D1 allo mod; HEK293 D1 CRE-luciferase, dopamine EC30 potentiation; active compounds read high; luminescence at 10 µM; 2,200 tested, 88% active; AID 642;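 active = luminescence in either of two replicates above the same-plate mean plus 3 SD of the low-dose dopamine control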
D1 ag no DA: activates D1 CRE-luciferase signal without dopamine present | HEK293 D1 CRE-luciferase, luminescence, no dopamine; active compounds read high | 1,900 tested, 0.8% active | luminescence at 10 µM | shares compounds with D1 allo mod; in the data active = luminescence above about 3900
Isoprot counter: counter-screen for D1 modulators: isoproterenol response in HEK293 cells | shares compounds with D1 allo mod | HEK293 D1 CRE-luciferase, isoproterenol EC30 counter-screen | calls only at 10 µM | 2,200 tested, 63% active;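 active = luminescence in either replicate above plate mean of wells with a partly effective reference agonist dose plus 3 SD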;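 note: isoproterenol raises cAMP through native beta-adrenoceptor Gs so signal bypasses D1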
* marks the source's active call; other numbers are inactive results; i = inactive; . = not tested or not shown; + = active, no number.

SMILES	Htt clearance	D1 allo mod	WNV NS2B-NS3 inh	M1 antag	M1 ag	D1 mod confirm	D1 ag no DA	Isoprot counter
CC(C)c1nc(SCC(=O)NCc2ccccc2)n[nH]1	-26	2	0.55	0.12	-0.35	.	.	.
CCCn1c(SCc2ccc(Cl)cc2)nc2c1c(=O)[nH]c(=O)n2C	21	5.2*	-0.71	-0.12	1.7	11480*	.	+
COc1ccc(NC(=O)C2CCN(S(=O)(=O)c3cccc4cccnc34)CC2)cc1OC	.	3.6*	-0.04	-0.98	-0.0065	13296*	1648	+
N#Cc1nc(COc2ccccc2Cl)oc1N1CCCCCC1	.	0.082	-1.7	1	0.2	.	.	.
CCN(CC)C(=O)C1=C(C)Nc2nnnn2C1c1cccnc1 (stereo not given)	24	-0.033	1.1	0.0031	-0.93	.	.	.
CCOC(=O)N1CCN(CC(O)COCc2ccccc2)CC1 (stereo not given)	-18	.	.	.	.	.	.	.
Cc1cnc(-c2nnc(N(C)C(=O)c3cnccn3)s2)cn1	.	0.16	-0.87	0.0019	-0.24	.	.	.
C(=N\C(/N=C/c1ccco1)c1ccco1)/c1ccco1	.	8.8*	-0.1	-0.43	-0.11	17580*	1572	i
c1ccc(-c2csc3ncn4nnnc4c23)cc1	11	11*	0.15	1.3	1.4	12968*	1552	+
CCCS(=O)(=O)N1CCC(C(=O)NCCN(C)Cc2ccccc2)CC1	.	2.6*	0.24	-0.31	-1.1	5744	1548	i
O=C(O)c1ccc2c(c1)N(Cc1ccccc1)C(=O)c1ccccc1S2=O (stereo not given)	.	0.26	-0.41	0.44	-0.2	.	.	.
COc1ccc(CC(=O)N2CCN=C2SC)cc1	-34	11*	-1.4	0.2	0.78	15276*	1524	+
Cc1nc(COC(=O)c2ccc(S(=O)(=O)N3CCCC3)cc2)cs1	-77	1	-0.64	-0.79	-0.013	.	.	.
CCOC(=O)CC(=O)CSc1nc2c(cc1C#N)CCCCC2	.	-0.84	0.79	-0.96	-0.35	.	.	.
CCOC(=O)C1CCCN(C(=O)c2cc3c(=O)n4cccc(C)c4nc3n2C)C1 (stereo not given)	.	1.6	-0.39	0.078	0.44	.	.	.
COc1ccc(OCCn2cc(/C(N)=N/O)c3ccccc32)cc1	6	.	.	.	.	.	.	.
CCOc1ccc2nc(NC3=NCN(CC4CCCO4)CN3)nc(C)c2c1 (stereo not given)	58	-0.25	-0.29	0	-0.42	.	.	.
O=C(NC1CCSC1=O)c1cccc(C(=O)NC2CCSC2=O)c1 (stereo not given)	-8	0.27	0.41	-0.31	0.041	.	.	.
CCOC(=O)c1nn(-c2ccc(OC)cc2)c(=O)c2c(N)scc12	29	5.1*	0.56	0.42	0.16	6660*	1672	i
COc1cc2ccccc2cc1-c1nnc(COc2ccccc2)o1	.	-0.35	-0.58	-0.68	-0.65	.	.	.
Cc1nnc(NC(=O)CSc2nnc(Cc3cccn3C)n2-c2cccc(C(F)(F)F)c2)s1	.	3.4*	0.15	0.77	-0.27	5796	1516	i
CCOC(=O)c1oc2ccccc2c1CN1CCN(C(=O)c2ccccc2)CC1	.	6.9*	-0.77	0.58	0.5	17092*	1488	+
CCCCCOc1ccc(C(=O)NC(C(=O)O)C(C)C)cc1 (stereo not given)	12	.	0.07	-0.013	-0.48	.	.	.
O=C(CC1Sc2ncnn2C1=O)Nc1ccc(Br)cc1 (stereo not given)	.	1.1	-0.47	0.096	0.44	.	.	.
CCOC(=O)NC(=O)CN1C(=O)NC(C)(c2ccccc2)C1=O (stereo not given)	.	4.4*	-1.5	2.1*	-0.073	5048	704	i
SMILES	Htt clearance	D1 allo mod	WNV NS2B-NS3 inh	M1 antag	M1 ag	D1 mod confirm	D1 ag no DA	Isoprot counter
COc1cc(S(=O)(=O)N2CCOCC2)ccc1NC(=O)CSc1nnc(N)s1	.	4.8*	-1.2	-0.022	0.044	5392	.	i
CSc1nsc(SC)c1NC(=O)OCC1CCCO1 (stereo not given)	.	.	-0.73	.	.	.	.	.
CCS(=O)(=O)NCC(c1cccnc1)N1CCN(c2ccccc2F)CC1 (stereo not given)	.	-0.38	0.09	-0.04	-0.56	.	.	.
CSC1=NCCN1C(=O)Cc1ccc(Cl)cc1	-290	3	-0.92	0.97	-0.096	.	.	.
O=C(CCN1C(=O)c2ccccc2C1=O)Nc1ccc(S(=O)(=O)N2CCOCC2)cc1	-3	-0.064	-1.3	-0.21	-1.8	.	.	.
CCOC(=O)C1=C(C)Nc2nc(SC)nn2C1c1ccc(C(=O)OC)cc1 (stereo not given)	.	4*	-0.26	-0.14	0.44	8432*	1672	i
C=CCn1c(=O)c2c(C)c(C)sc2n2c(Nc3ccc(OC)cc3)nnc12	-53	3.3*	0.91	0.023	0.9	10192*	1584	i
CCOC(=O)N1CCN(c2ncnc3c2oc2nc(C)c4c(c23)CC(C)(C)OC4)CC1	.	1.7	-0.28	-0.1	-0.11	.	.	.
Cn1c2ccc(F)cc2c2ncn(CCN3CCOCC3)c(=O)c21	40	1.2	0.06	-0.24	0.99	.	.	.
COC(=O)c1cccc(N2C(=O)C(Cl)=C(N3CCOCC3)C2=O)c1	.	4.7*	0.0031	1.3	-0.17	5740*	1648	i
COc1ccc(-n2c(Cc3cccn3C)nnc2SCC(=O)Nc2ccc(C)cc2C)cc1	.	17*	-1.2	0.77	0.011	4936	1328	i
CCOC(=O)c1cc(S(=O)(=O)N2CCN(C(=O)OCC)CC2)cn1C	-44	0.3	0.15	-0.0091	-0.19	.	.	.
COc1ccc(-c2cc(C(F)(F)F)nc(SCC(=O)N3CC(C)OC(C)C3)n2)cc1OC (stereo not given)	23	6.2*	-0.67	-0.18	0.33	18852*	1628	+
N#Cc1nc(-c2ccco2)oc1NCc1ccco1	28	9.5*	0.96	-0.39	0.031	13820*	1564	+
CCOC(=O)c1sc2ccc(S(=O)(=O)N3CCCCC3)cc2c1N	3	1.5	-0.66	-0.63	-0.0085	.	.	.
COc1ccc(-c2cc(C(F)F)n3ncc(C(=O)N4CCN(C(=O)c5ccco5)CC4)c3n2)cc1	.	9.4*	0.78	0.23	-0.037	13496*	1536	+
COc1ccc(S(=O)(=O)N2CCN(c3ccccn3)CC2)cc1OC	-1	5.3*	0.38	0.1	-0.17	6880*	.	i
CC(=O)c1ccc(NC(=O)c2noc3c2CCCCC3)cc1	-53	-2.1	-0.76	-0.21	0.25	.	.	.
NC(=O)COc1ccc(NC(=O)OCc2ccccc2)cc1	.	5.6*	1.4	0	0.39	10828*	1812	i
O=C(CCSc1ccc(Cl)c(Cl)c1)NC12CC3CC(CC(C3)C1)C2	20	.	.	.	.	.	.	.
COc1ccc(-c2nnn(CC(=O)c3c[nH]c4ccccc34)n2)cc1OC	.	8.1*	1.2	0.048	-0.053	19116*	1776	+
COC(=O)c1ccc(N(C(=O)c2ccco2)C(C(=O)NC2CCCC2)c2ccco2)cc1 (stereo not given)	31	.	.	.	.	.	.	.
Cc1ccc(Cn2c(SCCN3CCOCC3)nc3c2c(=O)n(C)c(=O)n3C)cc1	.	.	1.5	-0.46	0.22	.	.	.
CCOc1ccc(C2C(C(=O)OC)=C(C)N=C3SCCC(=O)N32)cc1OCC (stereo not given)	.	.	1.1	-0.24	0.0089	.	.	.
CCCCCn1c(NCc2ccco2)nc2ccccc21	60	6.3*	1.6	-1.7	-1.7	12176*	1460	i
COc1ccc2c(c1)c1ncn(Cc3ccco3)c(=O)c1n2C	51	7.5*	0.57	-0.0012	1.2	12892*	1532	+

Source: PubChem BioAssay
